Results reported in the supplement of paper PMC10849652.
Targets with a hit are over-represented here; the source holds about 7,900 in all. About 0.6% of all pairs of compound and target were hits.

Experiments:
Test in all cases: log2 fold change, soluble protein after heating vs DMSO (PISA); higher = thermal stabilisation; K562 cells, 10 uM, 30 min; active = over 0.2 and 3.5 SD of the protein, either way, in both replicates (recomputed)
[1] = compound: COC1=CC=C(C=C1)CN2C=CC3=C2C=C(C=C3)C(=O)NO
In short: (§1)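 For each measurement, 10 μM compound was applied for 30 min to K562 cells at 2×10^6 cells/mL. Aliquots were heated for 3 min across 48°C-58°C, pooled, and extracted in PBS with 0.5% NP-40 at 4°C; the supernatant after 21,000xg for 90 min was soluble protein. This was quantified by TMTpro 16plex LC-MS/MS with channel sums equalised, and thermal stability was reported relative to control samples from duplicates, on a log2 fold-change scale.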

[2] = compound: CON(C)C(=O)N1N=C(c2cc(F)ccc2F)S[C@@]1(CCCN)c1ccccc1 [filanesib]
In short: as §1

[3] = compound: CO[C@H]1C[C@@H]2CC[C@@H](C)[C@@](O)(O2)C(=O)C(=O)N2CCCC[C@H]2C(=O)O[C@H]([C@H](C)C[C@@H]2CC[C@H](n3cnnn3)[C@H](OC)C2)CC(=O)[C@H](C)/C=C(\C)[C@@H](O)[C@@H](OC)C(=O)[C@H](C)C[C@H](C)/C=C/C=C/C=C/1C [zotarolimus]
In short: as §1

[4] = compound: COc1cc(C(=O)O)ccc1NC(=O)[C@@H]1N[C@@H](CC(C)(C)C)[C@](C#N)(c2ccc(Cl)cc2F)[C@H]1c1cccc(Cl)c1F [idasanutlin]
In short: as §1

[5] = compound: COc1cc(Nc2ncc3c(n2)-c2ccc(Cl)cc2C(c2c(F)cccc2OC)=NC3)ccc1C(=O)O [alisertib]
In short: as §1

[6] = compound: COc1cc2nc(-c3cc(F)ccc3O)nc(N[C@@H]3CNC[C@H]3C(C)(C)O)c2cc1OC
In short: as §1

[7] = compound: COc1cc2ncnc(Nc3ccc(F)c(Cl)c3)c2cc1OCCCN1CCOCC1 [gefitinib]
In short: as §1

[8] = compound: COc1cccc2cc(-c3nc([C@H]4CC[C@H](C(=O)O)CC4)n4ncnc(N)c34)[nH]c12
In short: as §1

[9] = compound: CS(=O)(=O)CCNCc1ccc(-c2ccc3ncnc(Nc4ccc(OCc5cccc(F)c5)c(Cl)c4)c3c2)o1 [lapatinib]
In short: as §1

[10] = compound: CS(=O)(=O)N1CCN(Cc2cc3nc(-c4cccc5[nH]ncc45)nc(N4CCOCC4)c3s2)CC1 [pictilisib]
In short: as §1

[11] = compound: CS(=O)(=O)c1ccc(-c2cnc(N)c(C(=O)Nc3ccccc3)n2)cc1
In short: as §1

[12] = compound: C[C@@H](Oc1cc(-c2cnn(C3CCNCC3)c2)cnc1N)c1c(Cl)ccc(F)c1Cl [crizotinib]
In short: as §1

[13] = compound: C[C@@H]1COCCN1C2=NC(=NC(=C2)C3(CC3)S(=O)(=O)C)C4=C5C=CNC5=CC=C4
In short: as §1

[14] = compound: C[C@H](C1=CC=C(C=C1)C(=O)NC2=C3C=CNC3=NC=C2)N
In short: as §1

[15] = compound: C[C@H](Nc1ncnc2nc[nH]c12)c1cc2cccc(Cl)c2c(=O)n1-c1ccccc1 [duvelisib]
In short: as §1

[16] = compound: Cc1cc(Nc2cc(CN3CCOCC3)c3nc(C)c(Cc4ccc(Cl)cc4F)n3n2)n[nH]1 [gandotinib]
In short: as §1

[17] = compound: Cc1cc(Nc2cc(N3CCN(C)CC3)nc(Sc3ccc(NC(=O)C4CC4)cc3)n2)n[nH]1 [tozasertib]
In short: as §1

[18] = compound: Cc1cc(SCc2sc(-c3ccc(C(F)(F)F)cc3)nc2C)ccc1OCC(=O)O
In short: as §1

[19] = compound: Cc1ccc(-n2nc(C(C)(C)C)cc2NC(=O)Nc2ccc(OCCN3CCOCC3)c3ccccc23)cc1 [doramapimod]
In short: as §1

[20] = compound: Cc1ccc(C(=O)N(CCCN)[C@@H](c2nc3cc(Cl)ccc3c(=O)n2Cc2ccccc2)C(C)C)cc1 [ispinesib]
In short: as §1

Measured: log2 fold change

EDC3 (UniProt Q96F86)
active: [13] -0.439
inactive: [1] 0.02 | [2] 0.112 | [3] -0.156 | [4] 0.065 | [5] 0.02 | [6] 0.046 | [7] -0.013 | [8] -0.337 | [9] -0.019 | [10] -0.187 | [11] 0.002 | [12] -0.237 | [14] -0.014 | [15] -0.14 | [16] -0.023 | [17] -0.025 | [18] 0.066 | [19] 0.05 | [20] -0.121

FAAP100 (UniProt Q0VG06)
UniProt Q0VG06, sequence (Q0VG06 whole entry, looked up): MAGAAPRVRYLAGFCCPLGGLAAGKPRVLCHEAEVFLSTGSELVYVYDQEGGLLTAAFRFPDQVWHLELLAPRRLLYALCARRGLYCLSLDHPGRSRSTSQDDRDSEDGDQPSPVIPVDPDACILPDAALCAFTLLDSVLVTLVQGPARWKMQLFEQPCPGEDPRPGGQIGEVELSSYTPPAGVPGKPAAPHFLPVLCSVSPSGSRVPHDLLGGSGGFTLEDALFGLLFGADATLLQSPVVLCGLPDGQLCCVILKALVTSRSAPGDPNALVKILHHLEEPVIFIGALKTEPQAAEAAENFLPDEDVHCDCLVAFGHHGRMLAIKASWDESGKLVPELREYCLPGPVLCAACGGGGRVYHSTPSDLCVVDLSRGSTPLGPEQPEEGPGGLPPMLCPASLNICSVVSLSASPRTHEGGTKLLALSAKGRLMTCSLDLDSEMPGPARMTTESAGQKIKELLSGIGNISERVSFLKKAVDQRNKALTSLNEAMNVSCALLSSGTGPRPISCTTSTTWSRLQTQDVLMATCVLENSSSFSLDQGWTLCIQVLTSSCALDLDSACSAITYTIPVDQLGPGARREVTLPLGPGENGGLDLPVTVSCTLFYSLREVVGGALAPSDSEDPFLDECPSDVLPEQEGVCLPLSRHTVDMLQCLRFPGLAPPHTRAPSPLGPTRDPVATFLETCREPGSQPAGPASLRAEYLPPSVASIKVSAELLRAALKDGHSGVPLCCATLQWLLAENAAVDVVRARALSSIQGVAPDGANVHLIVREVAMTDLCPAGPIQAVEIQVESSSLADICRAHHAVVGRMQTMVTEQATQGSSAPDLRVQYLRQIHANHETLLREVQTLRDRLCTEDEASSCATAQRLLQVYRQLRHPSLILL
inactive: [1] -0.008 | [2] -0.012 | [3] -0.025 | [4] 0.055 | [5] -0.044 | [6] -0.095 | [7] 0.036 | [8] 0.004 | [9] 0.011 | [10] -0.067 | [11] -0.043 | [12] -0.027 | [13] 0.142 | [14] -0.051 | [15] 0.041 | [16] -0.096 | [17] -0.023 | [18] -0.077 | [19] 0.033 | [20] -0.006

CTU1 (UniProt Q7Z7A3)
inactive: [1] 0.045 | [2] -0.193 | [3] 0.022 | [4] -0.037 | [5] -0.063 | [6] -0.061 | [7] -0.024 | [8] 0.025 | [9] -0.085 | [10] -0.005 | [11] 0.005 | [12] -0.132 | [13] 0.081 | [14] -0.032 | [15] -0.012 | [16] -0.015 | [17] -0.026 | [18] 0.058 | [19] -0.049 | [20] -0.082

DPH5 isoform 5 (UniProt Q9H2P9)
UniProt Q9H2P9, sequence (Q9H2P9 whole entry, looked up): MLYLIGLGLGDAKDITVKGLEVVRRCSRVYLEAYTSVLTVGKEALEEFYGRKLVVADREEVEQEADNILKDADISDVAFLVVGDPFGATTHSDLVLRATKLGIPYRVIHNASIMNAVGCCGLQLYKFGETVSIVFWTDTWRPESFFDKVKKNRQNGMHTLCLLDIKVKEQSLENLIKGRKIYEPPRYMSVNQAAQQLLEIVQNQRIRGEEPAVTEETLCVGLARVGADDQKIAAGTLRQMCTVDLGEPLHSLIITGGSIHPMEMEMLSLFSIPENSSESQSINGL
inactive: [1] -0.01 | [2] -0.024 | [3] -0.002 | [4] -0.049 | [5] -0.037 | [6] -0.071 | [7] 0.017 | [8] 0.046 | [9] 0.043 | [10] -0.006 | [11] 0.017 | [12] 0.092 | [13] 0.072 | [14] -0.046 | [15] 0.077 | [16] -0.011 | [17] -0.01 | [18] -0.01 | [19] -0.025 | [20] 0.076

EXOC4 (UniProt Q96A65)
UniProt Q96A65, sequence (Q96A65 whole entry, looked up): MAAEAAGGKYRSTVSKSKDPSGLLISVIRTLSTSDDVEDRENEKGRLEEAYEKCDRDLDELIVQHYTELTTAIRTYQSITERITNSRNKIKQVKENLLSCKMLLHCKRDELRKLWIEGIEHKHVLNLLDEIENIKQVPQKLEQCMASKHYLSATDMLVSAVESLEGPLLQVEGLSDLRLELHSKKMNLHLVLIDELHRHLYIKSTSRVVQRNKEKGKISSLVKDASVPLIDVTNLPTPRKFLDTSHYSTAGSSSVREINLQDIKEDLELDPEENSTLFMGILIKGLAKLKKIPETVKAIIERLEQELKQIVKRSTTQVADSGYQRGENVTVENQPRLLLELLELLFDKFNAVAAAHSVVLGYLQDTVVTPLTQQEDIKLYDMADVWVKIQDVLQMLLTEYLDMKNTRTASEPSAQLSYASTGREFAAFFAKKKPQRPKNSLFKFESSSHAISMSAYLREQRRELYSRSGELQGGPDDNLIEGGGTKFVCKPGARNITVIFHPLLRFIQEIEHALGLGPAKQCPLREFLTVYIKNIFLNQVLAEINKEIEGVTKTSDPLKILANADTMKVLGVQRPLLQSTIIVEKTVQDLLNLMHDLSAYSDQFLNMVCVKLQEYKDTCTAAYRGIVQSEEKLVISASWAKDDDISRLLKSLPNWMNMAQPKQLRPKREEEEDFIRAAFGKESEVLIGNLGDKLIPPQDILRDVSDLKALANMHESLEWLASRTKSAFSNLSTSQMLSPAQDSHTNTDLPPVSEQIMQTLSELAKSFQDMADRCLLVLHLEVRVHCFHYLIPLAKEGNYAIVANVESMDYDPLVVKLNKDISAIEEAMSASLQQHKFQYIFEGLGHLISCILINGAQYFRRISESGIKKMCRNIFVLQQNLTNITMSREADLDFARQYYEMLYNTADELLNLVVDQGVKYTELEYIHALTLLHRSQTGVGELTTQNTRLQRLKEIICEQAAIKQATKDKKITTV
inactive: [1] 0.029 | [2] 0.009 | [3] 0.065 | [4] -0.052 | [5] -0.002 | [6] 0.164 | [7] 0.002 | [8] -0.086 | [9] 0.008 | [10] -0.059 | [11] 0.003 | [12] -0.275 | [13] -0.099 | [14] 0.098 | [15] -0.028 | [16] -0.068 | [17] 0.041 | [18] 0.162 | [19] 0.016 | [20] -0.29

EIF4A1 (UniProt P60842)
UniProt P60842, sequence (P60842 whole entry, looked up): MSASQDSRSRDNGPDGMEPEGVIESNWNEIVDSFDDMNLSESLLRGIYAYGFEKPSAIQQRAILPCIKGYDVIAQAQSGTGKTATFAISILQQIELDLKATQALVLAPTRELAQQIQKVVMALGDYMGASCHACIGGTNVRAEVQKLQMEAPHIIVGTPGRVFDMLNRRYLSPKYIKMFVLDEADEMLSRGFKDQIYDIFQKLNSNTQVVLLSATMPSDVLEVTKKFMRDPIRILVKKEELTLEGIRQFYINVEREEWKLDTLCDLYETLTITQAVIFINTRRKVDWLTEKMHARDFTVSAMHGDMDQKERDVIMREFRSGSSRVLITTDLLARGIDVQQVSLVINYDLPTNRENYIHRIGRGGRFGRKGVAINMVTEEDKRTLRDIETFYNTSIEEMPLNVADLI
inactive: [1] 0.061 | [2] -0.11 | [3] -0.009 | [4] -0.075 | [5] -0.004 | [6] -0.01 | [7] 0.004 | [8] -0.027 | [9] 0.016 | [10] -0.088 | [11] -0.055 | [12] -0.058 | [13] 0.03 | [14] -0.015 | [15] 0.007 | [16] -0.206 | [17] -0.008 | [18] 0.047 | [19] 0.025 | [20] -0.11

E2F4 (UniProt Q16254)
inactive: [1] -0.024 | [2] -0.034 | [3] 0.042 | [4] 0.006 | [5] -0.056 | [6] -0.098 | [7] 0.003 | [8] 0.059 | [9] 0.047 | [10] 0.044 | [11] 0.04 | [12] -0.029 | [13] 0.024 | [14] -0.095 | [15] 0.027 | [16] -0.034 | [17] 0.086 | [18] -0.019 | [19] 0.024 | [20] -0.103

CTSV (UniProt O60911)
UniProt O60911, sequence (O60911 whole entry, looked up): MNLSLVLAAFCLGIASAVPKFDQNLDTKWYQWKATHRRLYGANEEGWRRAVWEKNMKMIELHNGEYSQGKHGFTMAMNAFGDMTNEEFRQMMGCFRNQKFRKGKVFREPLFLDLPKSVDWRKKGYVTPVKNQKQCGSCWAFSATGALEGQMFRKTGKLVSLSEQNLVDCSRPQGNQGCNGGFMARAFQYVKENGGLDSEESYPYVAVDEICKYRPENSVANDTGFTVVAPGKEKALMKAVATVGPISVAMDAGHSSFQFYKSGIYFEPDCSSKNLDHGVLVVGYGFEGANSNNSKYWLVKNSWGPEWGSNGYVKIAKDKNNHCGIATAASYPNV
active: [12] -1.59 | [20] -0.453
inactive: [1] -0.006 | [2] -0.112 | [3] -0.011 | [4] -0.036 | [5] -0.042 | [6] -0.002 | [7] 0.056 | [8] 0.141 | [9] -0.064 | [10] 0.135 | [11] 0.073 | [13] 0.099 | [14] -0.01 | [15] -0.039 | [16] -0.334 | [17] -0.031 | [18] -0.04 | [19] -0.005

EEF1D isoform 2 (UniProt P29692)
UniProt P29692, sequence (P29692 whole entry, looked up): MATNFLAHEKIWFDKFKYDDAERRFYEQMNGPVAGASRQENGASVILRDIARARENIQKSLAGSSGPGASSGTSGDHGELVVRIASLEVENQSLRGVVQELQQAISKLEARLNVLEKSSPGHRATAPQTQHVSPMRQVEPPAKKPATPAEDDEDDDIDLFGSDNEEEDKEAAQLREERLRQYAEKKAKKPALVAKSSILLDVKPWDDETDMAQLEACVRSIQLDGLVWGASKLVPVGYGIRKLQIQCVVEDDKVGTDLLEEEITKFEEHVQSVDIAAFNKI
inactive: [1] -0.038 | [2] 0.034 | [3] 0.036 | [4] -0.042 | [5] -0.016 | [6] 0.028 | [7] 0.028 | [8] -0.011 | [9] 0.022 | [10] -0.01 | [11] 0.043 | [12] 0.004 | [13] -0.028 | [14] 0.066 | [15] -0.011 | [16] -0.057 | [17] 0.038 | [18] 0.04 | [19] 0.026 | [20] -0.055

FAM50A (UniProt Q14320)
UniProt Q14320, sequence (Q14320 whole entry, looked up): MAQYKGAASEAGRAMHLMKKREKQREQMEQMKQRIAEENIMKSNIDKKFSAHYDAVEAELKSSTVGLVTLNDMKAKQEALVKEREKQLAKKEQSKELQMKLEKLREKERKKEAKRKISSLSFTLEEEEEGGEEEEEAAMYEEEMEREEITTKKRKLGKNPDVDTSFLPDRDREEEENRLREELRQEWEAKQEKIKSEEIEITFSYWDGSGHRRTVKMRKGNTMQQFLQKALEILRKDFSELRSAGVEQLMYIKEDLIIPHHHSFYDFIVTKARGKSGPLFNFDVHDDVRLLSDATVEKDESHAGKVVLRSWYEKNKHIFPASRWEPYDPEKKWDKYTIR
inactive: [1] -0.019 | [2] -0.008 | [3] 0.026 | [4] -0.025 | [5] -0.003 | [6] -0.026 | [7] 0.039 | [8] -0.025 | [9] 0.022 | [10] 0.056 | [11] 0.009 | [12] 0.129 | [13] 0.026 | [14] -0.06 | [15] -0.03 | [16] 0.147 | [17] 0.089 | [18] 0.092 | [19] -0.061 | [20] 0.095

DAB2 (UniProt P98082)
UniProt P98082, sequence (P98082 whole entry, looked up): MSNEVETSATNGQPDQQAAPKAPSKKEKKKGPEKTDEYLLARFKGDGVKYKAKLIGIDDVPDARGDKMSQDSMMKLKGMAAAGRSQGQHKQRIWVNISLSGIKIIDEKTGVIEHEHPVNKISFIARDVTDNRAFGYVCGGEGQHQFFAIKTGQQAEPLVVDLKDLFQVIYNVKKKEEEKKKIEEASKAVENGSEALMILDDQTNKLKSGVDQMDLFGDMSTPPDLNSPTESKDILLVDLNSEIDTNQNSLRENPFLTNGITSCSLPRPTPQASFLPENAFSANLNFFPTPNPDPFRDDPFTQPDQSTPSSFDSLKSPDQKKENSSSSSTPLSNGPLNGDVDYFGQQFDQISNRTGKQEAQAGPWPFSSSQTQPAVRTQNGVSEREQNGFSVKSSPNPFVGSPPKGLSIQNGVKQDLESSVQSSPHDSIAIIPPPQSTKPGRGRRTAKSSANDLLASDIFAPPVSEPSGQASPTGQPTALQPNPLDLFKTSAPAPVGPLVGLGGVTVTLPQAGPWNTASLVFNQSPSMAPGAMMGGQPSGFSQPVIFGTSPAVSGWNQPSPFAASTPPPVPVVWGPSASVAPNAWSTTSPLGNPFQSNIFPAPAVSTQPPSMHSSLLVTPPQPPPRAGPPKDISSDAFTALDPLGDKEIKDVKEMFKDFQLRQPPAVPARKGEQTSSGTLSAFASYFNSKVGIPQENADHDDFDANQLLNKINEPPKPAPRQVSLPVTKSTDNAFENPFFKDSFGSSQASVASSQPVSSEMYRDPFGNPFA
inactive: [1] -0.009 | [2] 0.079 | [3] 0 | [4] -0.055 | [5] -0.081 | [6] 0.155 | [7] 0.024 | [8] 0.011 | [9] -0.005 | [10] 0.071 | [11] -0.04 | [12] -0.099 | [13] 0.049 | [14] -0.052 | [15] -0.021 | [16] -0.021 | [17] -0.023 | [18] 0.069 | [19] 0.022 | [20] -0.091

DMAC1 (UniProt Q96GE9)
UniProt Q96GE9, sequence (Q96GE9 whole entry, looked up): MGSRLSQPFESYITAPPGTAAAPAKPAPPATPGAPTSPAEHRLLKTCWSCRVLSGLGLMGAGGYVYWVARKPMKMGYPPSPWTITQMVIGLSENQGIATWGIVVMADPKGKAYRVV
inactive: [1] -0.121 | [2] 0.04 | [3] -0.04 | [4] -0.339 | [5] -0.174 | [6] -0.111 | [7] -0.074 | [8] 0.145 | [9] 0.053 | [10] 0.038 | [11] 0.023 | [12] 0.034 | [13] 0.037 | [14] 0.005 | [15] 0.166 | [16] -0.087 | [17] -0.153 | [18] -0.22 | [19] 0.066 | [20] -0.108

ETNK1 (UniProt Q9HBU6)
UniProt Q9HBU6, sequence (Q9HBU6 whole entry, looked up): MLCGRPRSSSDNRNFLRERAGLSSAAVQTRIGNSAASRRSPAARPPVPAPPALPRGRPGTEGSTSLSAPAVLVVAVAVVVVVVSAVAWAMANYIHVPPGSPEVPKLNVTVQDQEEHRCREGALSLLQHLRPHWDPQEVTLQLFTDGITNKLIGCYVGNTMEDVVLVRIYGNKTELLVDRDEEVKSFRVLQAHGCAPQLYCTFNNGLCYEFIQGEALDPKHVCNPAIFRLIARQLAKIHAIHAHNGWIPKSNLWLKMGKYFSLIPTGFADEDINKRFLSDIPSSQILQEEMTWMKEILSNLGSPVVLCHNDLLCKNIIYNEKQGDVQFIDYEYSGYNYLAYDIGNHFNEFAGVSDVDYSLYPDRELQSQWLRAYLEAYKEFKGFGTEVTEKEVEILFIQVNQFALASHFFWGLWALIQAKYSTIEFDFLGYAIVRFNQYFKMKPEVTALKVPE
inactive: [1] -0.083 | [2] -0.172 | [3] 0.016 | [4] -0.105 | [5] -0.045 | [6] 0.013 | [7] -0.02 | [8] 0.01 | [9] 0.078 | [10] -0.044 | [11] -0.006 | [12] -0.022 | [13] 0.088 | [14] -0.032 | [15] 0.075 | [16] -0.057 | [17] 0.021 | [18] 0.118 | [19] 0.001 | [20] 0.059

FAM83D (UniProt Q9H4H8)
inactive: [1] -0.009 | [2] 0.062 | [3] 0.051 | [4] -0.109 | [5] -0.135 | [6] 0.018 | [7] 0.05 | [8] -0.034 | [9] 0.021 | [10] -0.136 | [11] -0.018 | [12] -0.061 | [13] 0.021 | [14] 0.014 | [15] 0.001 | [17] 0.025 | [18] 0.08 | [19] -0.009 | [20] 0.064
active: [16] -0.308

EIF2AK1 (UniProt Q9BQI3)
inactive: [1] -0.047 | [2] 0.014 | [3] -0.057 | [4] -0.035 | [5] 0.032 | [6] 0.01 | [8] -0.089 | [9] 0.025 | [10] -0.147 | [11] 0.023 | [12] 0.015 | [13] 0.015 | [14] 0.045 | [15] -0.007 | [16] 0.137 | [17] -0.028 | [18] 0.053 | [19] 0.068 | [20] -0.024
